# Shown are actives, neighbours in structure and some others; about 12% of the full set was active somewhere.
# USP8 inh = human USP8 deubiquitinase inhibition; P40818; purified USP8, Ub-rhodamine cleavage fluorescence, 30 min; inhibition, % at 20 µM; 47,000 compounds, 4.2% hits; AID 1645853
# USP17 block = blocks human USP17 ubiquitin-rhodamine cleavage | A8MUK1 | purified USP17, Ub-rhodamine cleavage fluorescence, 3 h | inhibition, % at 50 µM | 47,000 compounds, 6.5% hits
# USP30 block = human USP30 deubiquitinase inhibition; purified USP30, Ub-rhodamine cleavage fluorescence; inhibition, % at 25 µM; 47,000 compounds, 5.3% hits; AID 1645860
# Numbers without * were called inactive; i = inactive; / = no result shown. No stated cut-off is given here; in the data, active means inhibition above about 30%; inactive means the rest.
SMILES,USP8 inh,USP17 block,USP30 block
Cc1nnc(-c2cc(S(=O)(=O)NCc3ccccc3)c[nH]2)o1,6.5,-29.1,-16.6
Cc1oc(CNC(=O)c2cccc(Cl)c2)nc1C(=O)N1CCCC1,1.0,3.7,9.1
CCCn1c(=O)c2sccc2n2c(CCC(=O)NC3CCCC3)nnc12,4.5,9.1,14.6
O=C(NCc1ccc2c(c1)OCO2)c1cc2c(s1)-c1ccccc1OC2,56.3*,17.2,57.4*
CN1Cc2ccccc2CN2CCN(Cc3ccc(OCCO)cc3)CC2C1 (stereo unspecified),-34.6,-39.2,-49.6
COc1ccc(C(=O)N(c2ccc(F)cc2)c2nc3ccccc3s2)c(OC)c1,-17.3,-26.8,-36.3
Cc1c(-c2noc(-c3ccc[nH]3)n2)nnn1-c1ccc(F)cc1,7.7,5.1,-12.7
CN(C)c1ncc(-c2ccccn2)c(-c2ccc(CNC(=O)CC3C=CCC3)cc2)n1 (stereo unspecified),26.6,5.6,17.4
Cc1ccc(NC(=O)Cn2cc(S(=O)(=O)c3ccccc3)c(=O)c3ccc(C)nc32)cc1,40.6*,3.8,i
CC(C)Cn1c(=O)c2sccc2n2c(CCC(=O)NC3CCCCCC3)nnc12,0.0,/,-5.0
COc1cccc(NC(=O)Cc2sc(Nc3cc(C)cc(C)c3)nc2O)c1,21.6,62.2*,0.4
Cc1cccc(NC(=O)Cn2c(N3CCOCC3)nc(C)cc2=O)c1,0.3,-1.4,1.4
COc1cccc(NC(=O)c2ccc3noc(-c4ccc(Cl)cc4)c3c2)c1,2.9,57.6*,0.2
c1ccc(Cn2c(CNc3cccc4ccccc34)nc3ccccc32)cc1,57.9*,-107.3,-102.4
O=C(NCc1ccc2c(c1)OCO2)c1cn2cc(Cl)ccc2n1,7.3,47.5*,28.7
Cc1ccccc1CS(=O)(=O)Cc1ccc(C(=O)NCCN2CCCC2)o1,-3.8,25.1,-38.7
O=[N+]([O-])c1ccc(Cc2nnc(-c3ccccc3Cl)o2)cc1,-7.5,34.6*,0.7
COc1ccc(NS(=O)(=O)c2cc(NC(=O)CCc3ccccc3)ccc2N2CCOCC2)cc1,-0.1,1.3,17.1
O=C(Nc1ccccc1O)c1ccc(COc2ccc(F)cc2)o1,-14.0,-32.0,-31.3
Cc1ccsc1Cn1nccc1NC(=O)c1cccnc1SC(F)F,-27.0,-27.4,-22.0
Cc1cn2c(=O)cc(COC(=O)c3ccc(NC(=O)c4ccccc4F)cc3)nc2s1,-13.8,-38.1,-116.4
Cc1cc(OCC(=O)Nc2ccccc2F)nc(N2CCCC(C)C2)n1 (stereo unspecified),14.6,18.3,46.8*
COc1c(O)c2c(c3cc(C(=O)O)[nH]c13)CCN2C(N)=O,6.8,36.5*,14.6
Cc1ccc(-n2ccn3c(CCC(=O)NCc4ccco4)nnc3c2=O)cc1C,-33.7,5.6,13.6
CCOC(=O)c1noc2nc(C)nc(N3CCC(N4CCCCC4)CC3)c12,3.5,-12.7,-67.5
SMILES,USP8 inh,USP17 block,USP30 block
Cc1nc(NC(=O)c2cccc(Cl)c2)sc1C(=O)Nc1cccnc1,-9.6,21.4,12.3
COc1ccc(-c2cc(C)no2)cc1S(=O)(=O)Nc1ccc(-c2ccno2)cc1,58.7*,9.7,28.5
CC1=C(C(=O)Nc2ccccc2)C(c2cccnc2)n2c(nc3ccccc32)N1 (stereo unspecified),0.6,45.2*,17.9
Cc1nc(-c2cccc(C(=O)O)c2)cc(C2CCN(S(C)(=O)=O)C2)n1 (stereo unspecified),0.7,6.7,3.7
COc1ccc(CCC(=O)Nc2nnc(C3CC(=O)N(c4ccc(C)cc4)C3)s2)cc1 (stereo unspecified),8.6,-0.3,7.5
Cc1noc(-c2ccnc(-n3ncc(C(=O)N4CCC(C)CC4)c3C)c2)n1,-4.1,-0.9,-13.8
O=C(CC1CCCC1)N1CCC[C@@H]1Cn1nnc(-c2cccnc2)n1,17.7,6.0,21.8
O=C1CN(C(=O)COc2ccc(Cl)cc2)C(c2ccccc2)c2cc(Cl)ccc2N1 (stereo unspecified),3.3,4.8,6.1
Cc1cc2cc(CNC(=O)c3ccccc3[N+](=O)[O-])ccc2[nH]1,-58.9,39.0*,1.2
O=S(=O)(c1cccc(F)c1)N1CCOCC1CCc1cnccn1 (stereo unspecified),12.1,3.9,6.3
COc1ccc(Cc2nnc(Nc3ccc(F)cc3)[nH]c2=O)cc1OC,17.5,3.9,34.9*
CN1C(=O)c2ccccc2C(=O)[C@@]2(C)CN(Cc3cccc4cccnc34)C[C@@H]12,-163.2,-50.9,-90.7
Cc1ccc(NC(=O)Cc2ccc(-c3ccccc3)cc2)c(C)c1,0.7,5.6,17.7
COc1ccc(CCNC(=O)Cn2c(=O)c3sccc3n(Cc3cccc(Cl)c3)c2=O)cc1OC,0.8,26.4,14.8
O=C(c1ccc(N2CCOCC2)nn1)N1CCc2ccccc21,-4.0,-9.4,-4.9
Cc1ccc(C(=O)N2CCC3(CC2)Nc2cccnc2NC3=NCc2ccccc2)cn1,-218.4,-130.7,i
Cc1cc(C2CCCN2C(=O)Cc2ccccc2Cl)no1 (stereo unspecified),-1.0,8.4,6.0
